Laboratory results taken from PubChem BioAssay (Tox21).
Active and inactive are the calls of the source. Where a call stands in place of a potency, no number is given. Calls come from the whole dose curve; as a rule, active = well fitted cell-killing curve with a large enough effect in the repeat runs; inconclusive = weak or mixed curves, or effect the other way; inactive = flat fitted curve, though single readings scatter.

Assay: qHTS assay to identify small molecule HDAC inhibitors - cell viability counter screen (AID 1259365); note: nearly all actives have a fitted effect of over 50% in size
Details: HCT-116 viability, CellTiter-Glo ATP luminescence, 2 h; series mostly up to 92.4 µM
Text: U.S. Tox21 Program National Center for Advancing Translational Sciences [NCATS] NIH Chemical Genomics Center [NCGC] U.S. Environmental Protection Agency [EPA] National Institutes of Environmental Health Sciences [NIEHS] National Toxicology Program [NTP] U.S. Food and Drug Administration [FDA] Tox21 Assay Overview: Histone deacetylases (HDACs) are a group of epigenetic enzymes that regulate gene expression by histone deacetylation. HDACs are capable of introducing epigenetic modifications and such aberrations contribute to the onset and progression of several human diseases, thus making HDACs a popular therapeutic target. For identifying endogenous class I/II HDAC inhibitors a homogenous, luminogenic HDAC I/II cell based assay was used to measure the relative activity of class I and II HDACs from cells. Wild type HCT-116 cells were used to screen Tox21 compound libraries for identifying class I/II HDAC inhibitors.
Tox21 Assay Protocol Summary: HCT-116 cells were dispensed at 1,500 per well in 5uL of culture medium into white solid bottom 1536-well plates (Greiner Bio-One, Monroe, NC) using a Multidrop Combi (Thermo Scientific, Waltham, MA) dispenser. The assay plates were incubated at 37 C and 5% CO2 for an overnight, and then 23nL of compounds dissolved in DMSO and positive control were transferred using a Pintool station (Wako, San Diego, CA). The assay plates were incubated at 37C and 5% CO2 for 2hr. After compound treatment, 4uL of CellTiter-Glo reagent (Promega Corporation, Madison, WI) was added to each well of the assay plates using Flying Reagent Dispenser (FRD, Aurora Discovery, San Diego, CA) and incubated the assay plates at room temperature for 30min. The luminescence signal was quantified using a ViewLux plate reader (Perkin Elmer, Shelton, CT).

| Structure (SMILES) | Potency |
| --- | --- |
| COC(=O)Nc1nc2ccccc2[nH]1 | inactive |
| O=C1Nc2ccc(Cl)cc2C(c2ccccc2)=NC1O (stereo not given) | inactive |
| CCOP(=S)(OCC)SCSC(C)(C)C | inactive |
| O=NN(c1ccccc1)c1ccccc1 | inactive |
| NN=C(N)N | inactive |
| CC(C)CON=O | inactive |
| c1ccc2c(c1)Nc1ccccc1S2 | inactive |
| CC(C)(O)C(=O)Nc1ccc([N+](=O)[O-])c(C(F)(F)F)c1 | inactive |
| C[C@]12CCC(=O)C=C1CC[C@@H]1[C@@H]2CC[C@@]2(C)[C@H]1CC[C@]2(C)O | inactive |
| Cc1ccc([N+](=O)[O-])cc1 | inactive |
| CC(C)(O)C#N | inactive |
| N#CCCCCC#N | inactive |
| S=c1[nH]c2ccccc2[nH]1 | inactive |
| Nc1ccc2ccccc2c1 | inactive |
| [CH3][Sn]([Cl])([Cl])[Cl] | inactive |
| CC(C)(c1ccc(OCC2CO2)cc1)c1ccc(OCC2CO2)cc1 (stereo not given) | inactive |
| Cc1ccc(N=CN(C)C=Nc2ccc(C)cc2C)c(C)c1 | inactive |
| C[N+](C)(C)C | inactive |
| N#CC(c1ccccc1)c1ccccc1 | inactive |
| CCCCCCCCCCCCCl | inactive |

| Structure (SMILES) | Potency |
| --- | --- |
| CN(C)c1ccccc1 | inactive |
| [Cl-].[Cl-].[Cl-].[Fe+3] | inactive |
| Nc1ccc([N+](=O)[O-])cc1N | inactive |
| O=C(O)CF | inactive |
| CCCCOC(=O)COC(=O)c1ccccc1C(=O)OCCCC | inactive |
| CCOC(=O)c1ccccc1N | inactive |
| CCCCSP(=O)(SCCCC)SCCCC | inactive |
| CC1(C)C(C(=O)OC(C#N)c2cccc(Oc3ccccc3)c2)C1(C)C (stereo not given) | inactive |
| CC(C)=CC1C(C(=O)OCN2C(=O)C3=C(CCCC3)C2=O)C1(C)C (stereo not given) | inactive |
| CCOP(=O)(OCC)OCC | inactive |
| CS(=O)(=O)NC(=O)c1cc(Oc2ccc(C(F)(F)F)cc2Cl)ccc1[N+](=O)[O-] | inactive |
| CCC1(c2ccc(N)cc2)CCC(=O)NC1=O (stereo not given) | inactive |
| Cl | inactive |
| Clc1ccccc1-c1nnc(-c2ccccc2Cl)nn1 | inactive |
| CC(C)(c1ccccc1)c1ccc(O)c(C(C)(C)c2ccccc2)c1 | inactive |
| C=C(C)C#N | inactive |
| CCCCCCCCCC(CC)c1ccc(S(=O)(=O)O)cc1 (stereo not given) | inactive |
| CC(C)=CC1C(C(=O)OCc2cccc(Oc3ccccc3)c2)C1(C)C (stereo not given) | inactive |
| C[C@]12CC[C@H]3[C@@H](CCC4=CC(=O)CC[C@@H]43)[C@@H]1CC[C@@H]2O | inactive |
| O=[N+]([O-])/N=C1\NCCN1Cc1ccc(Cl)nc1 | inactive |
